Reference: PubChem BioAssay AID743287 (Broad Institute, 2014)
Several values for one entry are separate records, joined by “and”; a condition that tells them apart may be missing. Equal entries are not always repeated. Screen size: about 370,000 compounds; about 2,300 (0.62%) were called active. This is one part of a sample in which actives are shown more often than they occur.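 The calls were made as follows: active = lowest replicate activation of at least 40%, so every replicate reaches that level; inactive = the rest.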 Some compounds were tested as several samples or in several runs, with calls that do not always agree.

assay: GLuc luminescence reporter in INS-1E cells, primary screen for activators of glucose-dependent secretion of insulin (AID 743287); settings: INS-1E GLuc reporter insulin secretion, 2-3 h, at 16.6 µM, stronger effect = higher value;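 also: 0% = median of neutral control wells and 100% = median of IBMX positive control wells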

Q: With CCCCCCCCCCCCn1ccc(=N)cc1 as the molecule, how does the activation read?
A: The activation was 212% (active).

Q: Which activation does the source give for CCN(CC)C(=O)[C@@H]1C=C2c3cccc4[nH]c(Br)c(c34)C[C@H]2N(C)C1 here?
A: Its activation is 13.7% (inactive).

Q: With COC(=O)C[C@H]1CC[C@H]2NC[C@@H](O)COC[C@@H]2O1 as the molecule, how does the activation read?
A: The activation was 44% (active) and 14.5% (inactive).

Q: With COc1cccc(-c2ccc3n(c2=O)C[C@H]2[C@H](CO)[C@@H](C(=O)O)[C@@H]3N2C(=O)c2cnccn2)c1 as the molecule, how does the activation read?
A: Its activation is 14.6% (inactive).

Q: For FC(F)(F)CN1CC2C(c3ccc(Br)cc3)C(C1)N2CC1CC1 (stereo not given), which activation is on record?
A: Its activation is -3.91% (inactive).

Q: With COC(=O)[C@@H]1[C@@H](CO)[C@@H]2Cn3c(ccc(C4=CCCCC4)c3=O)[C@H]1N2CC1CC1 as the molecule, how does the activation read?
A: Its activation is 6.37% (inactive).

Q: Which activation does the source give for COc1ccc2c(c1)[C@@]13CCCCC1[C@@H](C2)NCC3 (stereo not given in full) here?
A: The activation was 8.42% (inactive).

Q: With C[C@@H]1CN([C@H](C)CO)C(=O)CCCn2cc(nn2)CO[C@@H]1CN(C)C(=O)Oc1cccc2ccccc12 as the molecule, how does the activation read?
A: Its activation is -14.5% (inactive).

Q: With FC(F)(F)CN1CC2NC(C1)C2c1ccc(Br)cc1 (stereo not given) as the molecule, how does the activation read?
A: The activation was -10.5% (inactive).

Q: With Clc1ccc([C@@H]2CC3CCC2N3)cn1 (stereo not given in full) as the molecule, how does the activation read?
A: The activation was -8.41% (inactive).

Q: With Cc1ccc(CN2CCCC(C(=O)c3ccc4c(c3)OCO4)C2)cc1C (stereo not given) as the molecule, how does the activation read?
A: The activation was -7.76% (inactive).

Q: Which activation does the source give for COc1ccc(C(=O)C2CCCN(Cc3ccc(C)s3)C2)cc1OC (stereo not given) here?
A: Its activation is 53.8% (active).

Q: For CC(C)Nc1nc(Cl)nc(NC(C)C)n1, which activation is on record?
A: The activation was 50.3% (active).

Q: Which activation does the source give for CC(=O)N1C[C@@H]2C(c3ccc(Br)cc3)[C@H](C1)N2C (stereo not given in full) here?
A: Its activation is 27.1% (inactive) and -21.4% (inactive).

Q: With COC(=O)C[C@@H]1CC[C@@H]2NC[C@@H](O)COC[C@H]2O1 as the molecule, how does the activation read?
A: Its activation is 7.25% (inactive).

Q: With O=C(O)[C@H]1[C@H](CO)[C@H]2Cn3c(ccc(-c4ccccc4F)c3=O)[C@@H]1N2C(=O)c1cccnc1 as the molecule, how does the activation read?
A: Its activation is 19.1% (inactive).

Q: Which activation does the source give for CCC(C)NC1(c2ccccc2)CCCCC1 (stereo not given) here?
A: Its activation is 12.2% (inactive).

Q: With COC(=O)[C@H]1[C@H](CO)[C@H]2Cn3c(ccc(C4=CCCC4)c3=O)[C@@H]1N2C(=O)CC1CC1 as the molecule, how does the activation read?
A: Its activation is -1.71% (inactive).

Q: For C/C=C/c1ccc(C2[C@@H]3CN(S(C)(=O)=O)C[C@H]2N3)cc1 (stereo not given in full), which activation is on record?
A: The activation was -6.54% (inactive).

Q: For O=C(O)[C@H]1[C@H](CO)[C@H]2Cn3c(cccc3=O)[C@@H]1N2C(=O)c1ccccc1, which activation is on record?
A: The activation was 0.382% (inactive).

Q: For CC(Cc1ccccc1)NCCC(c1ccccc1)c1ccccc1 (stereo not given), which activation is on record?
A: The activation was 182% (active).

Q: Which activation does the source give for C=CCN1[C@@H]2CN(S(C)(=O)=O)C[C@H]1C2c1ccc(Br)cc1 (stereo not given in full) here?
A: The activation was 17.3% (inactive).

Q: With COc1ccccc1CN1[C@@H](CO)[C@@H](c2ccccc2)C12CN(C(=O)Cc1ccccc1)C2 as the molecule, how does the activation read?
A: The activation was -6.56% (inactive).

Q: For COc1cccc(CN2CCCC(C(=O)c3ccccc3SC)C2)c1O (stereo not given), which activation is on record?
A: Its activation is -0.167% (inactive).

Q: For CC(Cc1ccccc1)NC=O (stereo not given), which activation is on record?
A: Its activation is 3.77% (inactive).
